Laboratory results published in ChEMBL document CHEMBL1961873, “Compounds: GSK PKIS; Assays: Nanosyn kinase panel” (2012).

Assays:
[1] = target: T1, Ephrin type-B receptor 2 (Homo sapiens) (UniProt P29323); settings: at 1 µM
T1 sequence (whole entry): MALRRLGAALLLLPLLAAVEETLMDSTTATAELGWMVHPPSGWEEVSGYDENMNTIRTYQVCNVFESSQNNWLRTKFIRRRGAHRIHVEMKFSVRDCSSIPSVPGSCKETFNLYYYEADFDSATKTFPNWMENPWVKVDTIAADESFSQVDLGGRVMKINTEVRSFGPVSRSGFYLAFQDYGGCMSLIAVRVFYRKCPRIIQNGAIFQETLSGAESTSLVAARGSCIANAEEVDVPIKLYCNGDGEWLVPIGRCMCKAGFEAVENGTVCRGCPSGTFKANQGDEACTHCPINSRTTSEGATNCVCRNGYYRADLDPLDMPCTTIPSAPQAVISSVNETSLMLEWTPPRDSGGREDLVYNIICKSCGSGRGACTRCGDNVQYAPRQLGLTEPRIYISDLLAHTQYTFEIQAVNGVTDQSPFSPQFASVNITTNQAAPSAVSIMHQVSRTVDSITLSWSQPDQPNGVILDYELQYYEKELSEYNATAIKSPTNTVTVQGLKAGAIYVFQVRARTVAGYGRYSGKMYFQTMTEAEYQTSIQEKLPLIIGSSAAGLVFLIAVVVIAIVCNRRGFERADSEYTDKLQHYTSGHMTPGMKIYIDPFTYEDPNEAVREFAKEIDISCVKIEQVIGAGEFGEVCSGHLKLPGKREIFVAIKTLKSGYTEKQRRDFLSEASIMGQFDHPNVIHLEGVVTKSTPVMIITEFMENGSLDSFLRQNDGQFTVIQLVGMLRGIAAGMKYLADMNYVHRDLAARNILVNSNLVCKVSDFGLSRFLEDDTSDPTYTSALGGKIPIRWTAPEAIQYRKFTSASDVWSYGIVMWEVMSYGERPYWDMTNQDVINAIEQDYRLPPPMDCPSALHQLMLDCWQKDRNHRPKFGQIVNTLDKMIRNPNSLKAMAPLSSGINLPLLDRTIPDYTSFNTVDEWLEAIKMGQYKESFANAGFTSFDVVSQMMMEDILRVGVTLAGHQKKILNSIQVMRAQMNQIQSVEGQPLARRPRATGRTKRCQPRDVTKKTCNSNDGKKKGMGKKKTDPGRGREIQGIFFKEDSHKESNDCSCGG

[2] = target: T2, Ephrin type-B receptor 3 (Homo sapiens) (UniProt P54753); settings: at 0.1 µM
T2 sequence (whole entry): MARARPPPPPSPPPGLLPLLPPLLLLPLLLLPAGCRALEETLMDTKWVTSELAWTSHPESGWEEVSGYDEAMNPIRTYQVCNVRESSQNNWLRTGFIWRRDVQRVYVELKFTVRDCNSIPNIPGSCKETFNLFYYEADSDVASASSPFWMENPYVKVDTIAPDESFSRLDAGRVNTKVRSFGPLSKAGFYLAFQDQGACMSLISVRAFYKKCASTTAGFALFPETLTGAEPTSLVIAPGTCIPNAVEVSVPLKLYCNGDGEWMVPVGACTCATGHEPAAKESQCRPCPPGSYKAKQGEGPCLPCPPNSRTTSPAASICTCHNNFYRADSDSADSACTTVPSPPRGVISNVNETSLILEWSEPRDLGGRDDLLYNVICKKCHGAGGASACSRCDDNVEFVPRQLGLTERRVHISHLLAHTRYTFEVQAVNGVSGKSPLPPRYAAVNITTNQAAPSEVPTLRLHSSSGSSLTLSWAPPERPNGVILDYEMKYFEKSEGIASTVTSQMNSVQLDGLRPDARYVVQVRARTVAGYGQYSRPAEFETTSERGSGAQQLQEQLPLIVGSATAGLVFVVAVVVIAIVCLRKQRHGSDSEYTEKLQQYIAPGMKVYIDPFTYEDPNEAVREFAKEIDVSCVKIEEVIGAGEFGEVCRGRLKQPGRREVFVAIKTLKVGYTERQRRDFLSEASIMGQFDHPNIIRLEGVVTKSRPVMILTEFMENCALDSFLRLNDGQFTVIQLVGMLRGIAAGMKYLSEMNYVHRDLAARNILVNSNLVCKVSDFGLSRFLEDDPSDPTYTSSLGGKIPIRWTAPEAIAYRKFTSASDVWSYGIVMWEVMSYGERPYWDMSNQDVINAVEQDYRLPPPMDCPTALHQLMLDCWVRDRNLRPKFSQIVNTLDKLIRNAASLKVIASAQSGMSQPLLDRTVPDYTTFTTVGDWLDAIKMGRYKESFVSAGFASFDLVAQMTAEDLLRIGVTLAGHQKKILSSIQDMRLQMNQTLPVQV

[3] = target: T2, Ephrin type-B receptor 3 (Homo sapiens); settings: at 1 µM
[4] = target: T3, Ephrin type-B receptor 4 (Homo sapiens) (UniProt P54760); settings: at 0.1 µM
T3 sequence (whole entry): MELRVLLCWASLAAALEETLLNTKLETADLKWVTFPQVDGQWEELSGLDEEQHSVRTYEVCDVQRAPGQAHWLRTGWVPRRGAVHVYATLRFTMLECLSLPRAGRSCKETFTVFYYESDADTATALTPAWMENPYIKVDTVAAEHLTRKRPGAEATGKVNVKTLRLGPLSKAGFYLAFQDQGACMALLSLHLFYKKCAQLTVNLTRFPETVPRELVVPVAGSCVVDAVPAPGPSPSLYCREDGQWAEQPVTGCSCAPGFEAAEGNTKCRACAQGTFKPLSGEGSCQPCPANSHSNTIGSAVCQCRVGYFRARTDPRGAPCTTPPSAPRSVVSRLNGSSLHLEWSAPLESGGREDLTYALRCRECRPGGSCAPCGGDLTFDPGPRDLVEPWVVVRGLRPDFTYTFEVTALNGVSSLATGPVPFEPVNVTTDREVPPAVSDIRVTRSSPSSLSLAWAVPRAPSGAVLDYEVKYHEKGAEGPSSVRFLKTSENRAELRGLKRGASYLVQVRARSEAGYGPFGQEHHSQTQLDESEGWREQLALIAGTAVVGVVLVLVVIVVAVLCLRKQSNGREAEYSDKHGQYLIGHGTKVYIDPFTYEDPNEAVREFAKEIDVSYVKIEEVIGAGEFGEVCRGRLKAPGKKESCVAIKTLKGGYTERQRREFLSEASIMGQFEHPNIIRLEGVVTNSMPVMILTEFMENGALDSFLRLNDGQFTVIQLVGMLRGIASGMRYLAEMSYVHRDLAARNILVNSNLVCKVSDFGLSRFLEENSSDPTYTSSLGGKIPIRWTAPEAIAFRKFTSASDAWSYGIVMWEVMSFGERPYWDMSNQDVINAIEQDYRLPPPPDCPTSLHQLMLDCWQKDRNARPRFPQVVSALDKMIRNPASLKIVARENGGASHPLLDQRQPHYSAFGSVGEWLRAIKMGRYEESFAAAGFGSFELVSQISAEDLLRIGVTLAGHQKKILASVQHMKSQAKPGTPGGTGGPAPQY

[5] = target: T3, Ephrin type-B receptor 4 (Homo sapiens); settings: at 1 µM
[6] = target: Receptor tyrosine-protein kinase erbB-2 (Homo sapiens) (UniProt P04626); settings: at 0.1 µM
Chain of Receptor tyrosine-protein kinase erbB-2 (Homo sapiens) (P04626 whole entry): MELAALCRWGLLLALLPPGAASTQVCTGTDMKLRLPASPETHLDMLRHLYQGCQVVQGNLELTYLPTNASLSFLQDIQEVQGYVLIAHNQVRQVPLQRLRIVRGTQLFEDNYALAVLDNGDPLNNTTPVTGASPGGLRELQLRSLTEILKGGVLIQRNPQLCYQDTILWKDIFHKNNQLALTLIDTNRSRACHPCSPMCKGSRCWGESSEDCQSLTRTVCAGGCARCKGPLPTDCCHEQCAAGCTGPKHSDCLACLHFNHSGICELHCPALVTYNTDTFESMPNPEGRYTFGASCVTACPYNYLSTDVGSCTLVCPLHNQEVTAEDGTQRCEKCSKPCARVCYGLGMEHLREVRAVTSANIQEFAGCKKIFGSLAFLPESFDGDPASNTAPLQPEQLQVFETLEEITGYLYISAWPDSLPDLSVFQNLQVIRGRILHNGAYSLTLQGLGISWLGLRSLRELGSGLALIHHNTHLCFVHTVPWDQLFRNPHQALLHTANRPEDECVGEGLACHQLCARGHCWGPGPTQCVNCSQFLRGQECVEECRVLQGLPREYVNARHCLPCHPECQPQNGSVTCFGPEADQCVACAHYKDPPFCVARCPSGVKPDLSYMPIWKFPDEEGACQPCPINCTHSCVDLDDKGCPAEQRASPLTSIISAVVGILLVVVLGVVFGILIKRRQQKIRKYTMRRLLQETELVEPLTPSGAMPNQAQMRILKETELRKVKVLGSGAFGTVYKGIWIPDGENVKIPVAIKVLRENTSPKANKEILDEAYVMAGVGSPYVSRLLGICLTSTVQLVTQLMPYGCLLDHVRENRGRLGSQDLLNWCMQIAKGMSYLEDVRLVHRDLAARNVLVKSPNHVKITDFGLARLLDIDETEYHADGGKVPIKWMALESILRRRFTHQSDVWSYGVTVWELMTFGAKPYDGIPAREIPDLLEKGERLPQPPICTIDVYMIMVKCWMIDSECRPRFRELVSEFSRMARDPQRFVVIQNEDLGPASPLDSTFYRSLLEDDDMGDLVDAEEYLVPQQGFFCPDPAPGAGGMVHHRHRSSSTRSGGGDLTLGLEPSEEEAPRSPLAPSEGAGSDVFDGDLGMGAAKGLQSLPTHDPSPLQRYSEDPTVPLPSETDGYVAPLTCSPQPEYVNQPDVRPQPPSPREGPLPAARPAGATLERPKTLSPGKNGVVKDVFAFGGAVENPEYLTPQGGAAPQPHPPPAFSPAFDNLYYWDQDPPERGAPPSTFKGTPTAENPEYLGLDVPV

[7] = target: Receptor tyrosine-protein kinase erbB-2 (Homo sapiens) (UniProt P04626); settings: at 1 µM
[8] = target: Receptor tyrosine-protein kinase erbB-4 (Homo sapiens) (UniProt Q15303); settings: at 0.1 µM
Chain of Receptor tyrosine-protein kinase erbB-4 (Homo sapiens) (Q15303 whole entry): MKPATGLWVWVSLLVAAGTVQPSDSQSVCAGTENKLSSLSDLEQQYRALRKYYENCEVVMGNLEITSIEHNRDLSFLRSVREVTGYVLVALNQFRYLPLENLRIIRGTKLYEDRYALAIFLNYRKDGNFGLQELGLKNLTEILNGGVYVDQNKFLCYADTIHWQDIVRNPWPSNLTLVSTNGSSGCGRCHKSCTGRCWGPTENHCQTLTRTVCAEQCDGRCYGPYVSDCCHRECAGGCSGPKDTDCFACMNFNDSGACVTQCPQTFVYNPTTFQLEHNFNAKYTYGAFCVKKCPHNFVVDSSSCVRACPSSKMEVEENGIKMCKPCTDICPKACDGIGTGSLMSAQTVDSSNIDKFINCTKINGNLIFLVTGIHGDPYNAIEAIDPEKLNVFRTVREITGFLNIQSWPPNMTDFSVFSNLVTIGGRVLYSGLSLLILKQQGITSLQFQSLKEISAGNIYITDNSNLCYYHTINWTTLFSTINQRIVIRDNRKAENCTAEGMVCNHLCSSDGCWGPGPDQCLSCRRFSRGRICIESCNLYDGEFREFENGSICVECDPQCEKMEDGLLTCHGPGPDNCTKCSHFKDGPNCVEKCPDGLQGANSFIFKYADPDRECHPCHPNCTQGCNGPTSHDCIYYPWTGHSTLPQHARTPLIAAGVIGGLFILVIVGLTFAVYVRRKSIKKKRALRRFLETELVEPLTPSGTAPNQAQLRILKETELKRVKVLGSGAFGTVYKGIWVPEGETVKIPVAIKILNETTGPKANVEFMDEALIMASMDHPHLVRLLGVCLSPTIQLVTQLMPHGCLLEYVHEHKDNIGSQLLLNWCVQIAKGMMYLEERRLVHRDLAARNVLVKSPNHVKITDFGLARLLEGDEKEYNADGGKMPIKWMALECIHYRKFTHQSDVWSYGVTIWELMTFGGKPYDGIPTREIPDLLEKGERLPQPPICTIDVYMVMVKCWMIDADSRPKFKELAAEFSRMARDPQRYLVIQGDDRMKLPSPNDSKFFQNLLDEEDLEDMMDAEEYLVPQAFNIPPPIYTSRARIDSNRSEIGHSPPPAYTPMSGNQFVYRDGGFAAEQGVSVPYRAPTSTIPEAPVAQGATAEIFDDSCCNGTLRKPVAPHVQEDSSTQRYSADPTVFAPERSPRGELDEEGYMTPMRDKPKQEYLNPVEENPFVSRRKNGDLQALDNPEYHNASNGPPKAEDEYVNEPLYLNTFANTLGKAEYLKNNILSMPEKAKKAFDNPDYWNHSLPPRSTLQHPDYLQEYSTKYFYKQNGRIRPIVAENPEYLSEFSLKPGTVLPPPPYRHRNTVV

[9] = target: Receptor tyrosine-protein kinase erbB-4 (Homo sapiens) (UniProt Q15303); settings: at 1 µM
[10] = target: Tyrosine-protein kinase Fer (Homo sapiens) (UniProt P16591); settings: at 0.1 µM
[11] = target: Tyrosine-protein kinase Fer (Homo sapiens) (UniProt P16591); settings: at 1 µM
[12] = target: Tyrosine-protein kinase Fes/Fps (Homo sapiens) (UniProt P07332); settings: at 0.1 µM
[13] = target: Tyrosine-protein kinase Fes/Fps (Homo sapiens) (UniProt P07332); settings: at 1 µM
[14] = target: Fibroblast growth factor receptor 1 (Homo sapiens) (UniProt P11362); settings: at 0.1 µM
Chain of Fibroblast growth factor receptor 1 (Homo sapiens) (P11362 22-822 limits assumed): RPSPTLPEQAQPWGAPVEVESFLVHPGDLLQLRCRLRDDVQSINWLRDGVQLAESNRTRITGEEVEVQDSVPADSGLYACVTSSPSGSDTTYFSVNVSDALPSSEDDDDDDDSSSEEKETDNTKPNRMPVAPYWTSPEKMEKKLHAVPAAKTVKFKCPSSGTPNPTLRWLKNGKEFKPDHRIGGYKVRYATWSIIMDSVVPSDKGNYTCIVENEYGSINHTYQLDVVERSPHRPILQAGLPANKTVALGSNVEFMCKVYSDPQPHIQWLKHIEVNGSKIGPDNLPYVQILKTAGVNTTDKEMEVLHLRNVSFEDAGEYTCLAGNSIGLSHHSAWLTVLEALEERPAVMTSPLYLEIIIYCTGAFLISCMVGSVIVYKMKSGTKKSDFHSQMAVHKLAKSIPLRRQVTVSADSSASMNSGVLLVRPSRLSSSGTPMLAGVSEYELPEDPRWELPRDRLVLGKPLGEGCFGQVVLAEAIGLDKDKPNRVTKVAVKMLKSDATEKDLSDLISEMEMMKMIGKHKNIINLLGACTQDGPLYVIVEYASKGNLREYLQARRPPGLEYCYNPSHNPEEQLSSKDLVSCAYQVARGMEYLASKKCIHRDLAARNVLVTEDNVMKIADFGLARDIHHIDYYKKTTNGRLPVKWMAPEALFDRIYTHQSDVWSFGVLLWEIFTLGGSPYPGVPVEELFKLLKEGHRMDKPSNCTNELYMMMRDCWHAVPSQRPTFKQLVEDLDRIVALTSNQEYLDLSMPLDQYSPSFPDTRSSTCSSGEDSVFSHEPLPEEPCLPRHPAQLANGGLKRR

[15] = target: Fibroblast growth factor receptor 1 (Homo sapiens) (UniProt P11362); settings: at 1 µM
[16] = target: Fibroblast growth factor receptor 2 (Homo sapiens) (UniProt P21802); settings: at 0.1 µM
Chain of Fibroblast growth factor receptor 2 (Homo sapiens) (P21802 22-821 limits assumed): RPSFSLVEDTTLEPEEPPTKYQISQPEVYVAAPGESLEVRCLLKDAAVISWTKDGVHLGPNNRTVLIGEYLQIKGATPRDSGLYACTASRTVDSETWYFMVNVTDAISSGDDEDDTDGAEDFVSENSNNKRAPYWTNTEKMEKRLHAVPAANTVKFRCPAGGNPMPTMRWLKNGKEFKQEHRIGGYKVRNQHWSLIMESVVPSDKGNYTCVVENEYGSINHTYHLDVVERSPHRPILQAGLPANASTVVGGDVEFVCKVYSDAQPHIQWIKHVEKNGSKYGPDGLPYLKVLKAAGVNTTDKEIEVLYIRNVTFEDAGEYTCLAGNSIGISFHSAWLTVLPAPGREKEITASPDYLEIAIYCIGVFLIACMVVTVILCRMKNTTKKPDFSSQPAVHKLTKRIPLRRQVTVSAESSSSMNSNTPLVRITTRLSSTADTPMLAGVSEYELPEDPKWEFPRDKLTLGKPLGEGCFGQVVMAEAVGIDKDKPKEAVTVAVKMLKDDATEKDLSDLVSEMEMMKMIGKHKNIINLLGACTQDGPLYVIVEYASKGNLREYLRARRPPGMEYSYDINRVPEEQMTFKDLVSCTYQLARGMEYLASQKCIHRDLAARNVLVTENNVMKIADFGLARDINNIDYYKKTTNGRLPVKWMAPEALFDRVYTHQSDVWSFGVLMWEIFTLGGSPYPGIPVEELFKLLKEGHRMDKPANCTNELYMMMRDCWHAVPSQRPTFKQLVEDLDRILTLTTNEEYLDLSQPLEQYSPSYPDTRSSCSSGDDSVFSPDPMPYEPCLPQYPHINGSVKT

[17] = target: Fibroblast growth factor receptor 2 (Homo sapiens) (UniProt P21802); settings: at 1 µM
[18] = target: Fibroblast growth factor receptor 3 (Homo sapiens) (UniProt P22607); settings: at 0.1 µM
[19] = target: Fibroblast growth factor receptor 3 (Homo sapiens) (UniProt P22607); settings: at 1 µM
[20] = target: Fibroblast growth factor receptor 4 (Homo sapiens) (UniProt P22455); settings: at 0.1 µM;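 also: values are mean percent inhibition of FGFR4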
Chain of Fibroblast growth factor receptor 4 (Homo sapiens) (P22455 22-802 limits assumed): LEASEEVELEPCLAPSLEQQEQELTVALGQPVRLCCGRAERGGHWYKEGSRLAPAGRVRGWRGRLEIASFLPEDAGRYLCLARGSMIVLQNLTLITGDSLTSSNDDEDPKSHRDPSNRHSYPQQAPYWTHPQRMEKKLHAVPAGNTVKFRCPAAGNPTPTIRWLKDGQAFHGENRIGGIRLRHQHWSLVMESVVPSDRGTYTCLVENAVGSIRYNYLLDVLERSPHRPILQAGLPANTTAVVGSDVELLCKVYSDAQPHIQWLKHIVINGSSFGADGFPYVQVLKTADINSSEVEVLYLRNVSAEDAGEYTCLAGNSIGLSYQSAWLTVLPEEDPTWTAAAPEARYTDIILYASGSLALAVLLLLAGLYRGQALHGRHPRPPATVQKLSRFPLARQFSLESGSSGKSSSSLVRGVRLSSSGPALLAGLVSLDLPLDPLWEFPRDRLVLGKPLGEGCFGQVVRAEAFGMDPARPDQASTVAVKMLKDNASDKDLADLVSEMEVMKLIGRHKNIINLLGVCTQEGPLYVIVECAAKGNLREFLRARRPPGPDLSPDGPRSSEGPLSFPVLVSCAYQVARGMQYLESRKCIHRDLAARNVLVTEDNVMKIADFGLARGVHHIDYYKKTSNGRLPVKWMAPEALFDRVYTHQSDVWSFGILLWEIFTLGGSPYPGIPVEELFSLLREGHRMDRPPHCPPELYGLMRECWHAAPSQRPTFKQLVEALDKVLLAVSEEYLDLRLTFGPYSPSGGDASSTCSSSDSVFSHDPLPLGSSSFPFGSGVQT

Compound | inhibition [1] [%] | inhibition [2] [%] | inhibition [3] [%] | inhibition [4] [%] | inhibition [5] [%] | inhibition [6] [%] | inhibition [7] [%] | inhibition [8] [%] | inhibition [9] [%] | inhibition [10] [%] | inhibition [11] [%] | inhibition [12] [%] | inhibition [13] [%] | inhibition [14] [%] | inhibition [15] [%] | inhibition [16] [%] | inhibition [17] [%] | inhibition [18] [%] | inhibition [19] [%] | inhibition [20] [%]
Cc1ccc(O)cc1Nc1ccnc2cc(-c3ccccn3)ccc12 | 91.9 | 18.1 | 53.3 | 87.3 | 95.1 | 2.16 | 11.6 | 35.1 | 75.6 | 5.39 | 8.05 | 4.23 | 8.97 | 15.1 | 46.6 | 12.8 | 43.2 | 8.93 | 25.8 | 9.41
COc1ccc(-c2oc3ncnc(N)c3c2-c2ccc(NC(=O)Nc3cc(C(F)(F)F)ccc3F)cc2)cc1 | 89.9 | 92.7 | 99.7 | 83.7 | 96.6 | 4.07 | 8.56 | 12.8 | 14.6 | 8.1 | 64.5 | 3.91 | 17.1 | 10.1 | 66 | 31.2 | 75.9 | 10 | 63.8 | 5.68
Cc1cccc(Nc2ncc(-c3ccccc3)o2)c1 | 2.78 | 1.56 | 2.29 | 2.8 | 3.6 | 2.48 | 2.62 | 3.46 | 8.57 | 3.24 | 7.96 | 1.97 | 3.44 | 5.23 | 3.22 | 6.15 | 6.52 | 6.68 | 4.17 | 2.94
CNC(=O)c1cc(-c2ccc(F)cc2)cc(-c2ccc(S(=O)(=O)N3CCCC3)cc2)c1N | 5.41 | 0.26 | 3.7 | 1.99 | 2.03 | 2.24 | 7.8 | 5.77 | 10.4 | 2.99 | 2.21 | 2.25 | 1.64 | 3.72 | 5.1 | 9.77 | 5.71 | 4.56 | 3.99 | 2.78
c1cc(-c2cnn3nc(N4CCOCC4)ccc23)nc(NC2CC2)n1 | 9.21 | 2.88 | 3.96 | 0.45 | 1.96 | 1.45 | 1.94 | 13.6 | 15.3 | 0.53 | 1.58 | 3.42 | 4.53 | 8.29 | 9.37 | 4.74 | 11.4 | 6.59 | 10.9 | 1.73
COc1ccc(CNC(=O)c2ccc(-c3cc(-c4nnc(C)o4)ccc3C)cc2)cc1 | 10.6 | -0.7 | 0.39 | 1.69 | -0.88 | 3.57 | 10.7 | 2.27 | 7.19 | 2.8 | 4.77 | 1.89 | 2.09 | 3.05 | 2.33 | 3.51 | 5.88 | 2.91 | 5.29 | 3.34
